Source: PubChem BioAssay (National Center for Advancing Translational Sciences (NCATS))
CBFb RUNX1 block = CBF-beta/RUNX1 interaction disruption | AlphaScreen CBFb-His/RUNX1-biotin binding, biochemical | Potency, µM (top dose mostly 59.8 µM), inactives show at the highest dose activity, negative = inhibition, actives largely listed as inhibitors | 230,000 tested, under 10 active | AID 1477; note: % of control where 0% means no effect
Target sequence (Q01196 whole entry, looked up): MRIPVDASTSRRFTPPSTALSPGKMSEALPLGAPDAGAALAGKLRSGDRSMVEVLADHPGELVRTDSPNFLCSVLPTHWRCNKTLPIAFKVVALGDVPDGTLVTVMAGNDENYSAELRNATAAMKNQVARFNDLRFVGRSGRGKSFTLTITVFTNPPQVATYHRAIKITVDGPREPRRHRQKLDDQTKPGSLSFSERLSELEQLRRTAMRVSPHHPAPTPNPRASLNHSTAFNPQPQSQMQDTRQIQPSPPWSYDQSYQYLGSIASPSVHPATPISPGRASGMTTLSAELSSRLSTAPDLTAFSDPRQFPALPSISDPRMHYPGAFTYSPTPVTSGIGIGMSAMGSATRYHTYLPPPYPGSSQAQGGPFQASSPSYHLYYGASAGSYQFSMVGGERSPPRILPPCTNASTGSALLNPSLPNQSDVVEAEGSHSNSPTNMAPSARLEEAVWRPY
Target sequence (Q13951 whole entry, looked up): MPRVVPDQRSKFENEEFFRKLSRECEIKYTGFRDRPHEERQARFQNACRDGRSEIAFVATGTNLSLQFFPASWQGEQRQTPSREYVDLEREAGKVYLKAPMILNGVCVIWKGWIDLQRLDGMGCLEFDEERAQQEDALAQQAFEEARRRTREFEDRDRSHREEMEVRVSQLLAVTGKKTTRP
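Compounds were screened at multiple concentrations against a preformed CBF-beta(His)/RUNX1(biotin) complex (30 nM of each) for 15 min at room temperature, followed by 90 min with nickel and streptavidin beads and AlphaScreen reading.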
DRD3 agonist = D3 dopamine receptor (human) agonism; D3R DiscoveRx beta-arrestin cells, luminescence, 90 min; max activation, %; actives 0.58% (n = 410,000); AID 652048; in the data active = max activation above about 30%; note: 0% is about no effect
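Agonist-mode cell screen: cells plated at 1500/well and incubated overnight at 37 °C, then exposed to library compounds for 90 min at 37 °C. Detection reagent was added for 30–60 min at room temperature, and luminescence was read.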
MBNL1 CUG block = blocks human MBNL1 binding to CUG repeat RNA; Q9NR56; TR-FRET MBNL1-His/biotin-(CUG)12 binding, 665/545 ratio; Potency, µM (highest dose often 57.5 µM), for inactives: at the highest dose activity change, negative = inhibition, actives largely listed as inhibitors; actives 0.036% (n = 280,000); AID 2675; active = well fitted inhibition curve with a large enough effect in the signal ratio, with a control signal flat, not every such curve was filed as active; inconclusive = small, poorly fitted or top-dose-only effect, or effect the other way, or a change in a side signal; inactive = no such curve, though single readings can be large or run the other way; the % refers to the signal ratio; note: potency is the fitted concentration of half-maximal effect; % is set by controls: 0 for no effect and ±100 for the full control effect
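TR-FRET readout: Ex 340 nm, 665/545 nm emission ratio, normalized to buffer-only (basal) and MBNL1-(CUG)12 controls. Complex of MBNL1-His with Biotin-(CUG)12, compounds 92 nM–58 uM, incubated 60 min at room temperature.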
Integrin act MD = activates integrin-mediated alleviation for muscular dystrophy. Potency, µM (top dose mostly 38.3 µM), inactives show at the top dose activation, usual class: activators. alpha7betagal myoblasts, beta-gal FDG fluorescence, 48 h. actives 0.064% (n = 350,000);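 note: potency is the fitted concentration of half-maximal effect; 100% = response of the positive control SU9516; nearly all actives have a fitted effect of over 60% in size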
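alpha7betagal+/- myoblasts (passage 13, 250/well) treated 48 h at 37C with compounds at 1:260 dilution of DMSO stock. Lysed, then beta-galactosidase activity read as FDG fluorescence (ex 480/em 540) after 30 min, with pre-read for autofluorescence.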
PTHR1 ag = agonists of human PTHR1 parathyroid hormone receptor; Q03431; HEK293 GP2 PTHR1 cells, GloSensor cAMP luminescence, 1 h; Potency, µM (highest dose often 115 µM), without a hit: at the top dose activation, actives largely listed as activators; actives 0.075% (n = 410,000); AID 743266; note: potency is the fitted concentration of half-maximal effect; nearly all actives have a fitted effect of over 55% in size
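HEK-293-derived GP2 cells expressing PTHR1 and a GloSensor cAMP reporter, 3,000/well, plated overnight, given luciferin plus IBMX (each 0.5 mM as added) for 1 h at 37 °C, then compound for 1 h at 37 °C. Luminescence was read after 15 min at room temperature.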
DRD3 antagonist = D3 dopamine receptor (human) antagonism; D3R cells, DiscoveRx beta-arrestin luminescence, antagonist mode; stronger effect = lower value; P35462; actives 2.5% (n = 360,000); max response, negative = inhibition, %; in the data active = max response below about -50%; inconclusive = no clear call, values can overlap the other calls; note: % is set by controls: 0 for no effect and ±100 for the full control effect
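Cells expressing the human receptor were seeded at 1500 cells/well, incubated overnight at 37 degrees C in 5% CO2, then exposed to library compounds with dopamine controls for 90 minutes at 37 degrees C before luminescent detection.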
The depositor's hits bear a star; i = inactive; u = inconclusive; x = no result given; [ ] = dose if it differs, or a comment. Rows were chosen to be rich in hits. Some 2.8% of all compounds tested hit in one or more screens of this group. Unless noted, calls come from the whole dose curve; as a rule, active = well fitted curve in the direction sought with a large enough effect; inconclusive = small, poorly fitted or top-dose-only effect, or another doubt; inactive = no such curve, though single readings can be large; an effect the other way counts as inactive or inconclusive.

SMILES | CBFb RUNX1 block | DRD3 agonist | MBNL1 CUG block | Integrin act MD | PTHR1 ag | DRD3 antagonist
COc1ccc(C(CNC(=O)COc2ccc(C)cc2)N2CCCCC2)cc1 (stereo not drawn) | x | -27 | x | x | 1% | x
COc1nccc(NCc2ccccc2)c1C#N | x | -2 | x | 10µM* | i | 11
Cc1ccc(NC(=O)CNC(=O)c2ccco2)cc1 | x | -3 | 8% | 2% | -13% | 10
CC(=O)Nc1nonc1-c1nnc(SCc2ccccc2Cl)n1C | x | 8 | x | x | -78% | x
CC(C)N1C(=O)c2ccccc2NC(=O)C1C(=O)NC1CC1 (stereo not drawn) | x | 2 | x | x | i | 21
N#Cc1c(-c2ccccc2)ccn(Cc2ccccc2Cl)c1=O | 6% | -1 | 14% | -2% | -69% | -51*
COc1ccc(C(NC(C)=O)c2cc(Cl)c3cccnc3c2O)cc1OC (stereo not drawn) | 7% | 15 | 1% | -12% | i | 2
CSc1cccc(NC(=S)N2CCCN(Cc3cccc(Cl)c3)C2)c1 | -23% | -15 | -4% | -62% | -3% | u
Cc1ccc(NC(=S)N/N=C/c2c(Cl)cccc2Cl)c(C)c1 | -15% | -6 | 1% | -1% | -12% | -60*
CC1CCCN(CCCNC(=O)c2ccc3c(c2)N(Cc2ccc(F)cc2)C(=O)c2ccccc2S3=O)C1 (stereo not drawn) | x | -20 | -8% | -77% | 20% | -82*
CC(=O)c1ccc(OC2(C)CCN(Cc3ccc(OC(F)(F)F)cc3)C2)cc1 (stereo not drawn) | x | -13 | x | x | -40% | -12
CCOc1ccc2oc(C(=O)OCC(=O)NC3CC3)c(C)c2c1 | -2% | 4 | 33% | 21% | -22% | -18
Cc1ccc(S(=O)(=O)C[C@@H]2OC[C@H](C(C)C)N2S(=O)(=O)c2ccc(C)cc2)cc1 | x | 9 | x | x | -4% | 8
CC(=O)n1cc([C@@H]2C=C(C(=O)N3CCN(Cc4ccccc4)CC3)O[C@H](OCc3ccc(CO)cc3)C2)c2ccccc21 | -15% | -62 | 16% | -23% | -24% | -61*
CC(=O)/C(=N\Nc1cccc(Cl)c1)Sc1nnc(-c2ccccc2)n1-c1ccccc1 | 4% | -20 | -20% | 8% | i | -54*
O=[N+]([O-])c1cc2c(cc1/C=N/n1c(-c3ccccc3)n[nH]c1=S)OCO2 | 1% | -5 | 8% | -7% | -18% | u
COc1ccc(CCNC(=O)c2cc3ccc(Cl)cc3nc2N)cc1 | x | -5 | x | x | -74% | -11
CS(=O)(=O)Nc1ccccc1C(=O)N1CCCC1 | 1% | 3 | 0% | 6% | i | 0
CCOC(=O)[C@]12CCCC=C1N(Cc1cccc3ccccc13)C(=O)[C@H](CC(=O)N1CCCCC1)C2 | x | -10 | x | x | -5% | -15
COc1ccc(NC(=O)N2CCCC(c3ccccc3)C2)cc1 (stereo not drawn) | x | 33* | -9% | 9% | i | 4
CC(=O)c1ccc(NC(=O)CSc2nnc(-c3ccncc3)n2-c2ccccc2)cc1 | x | 6 | x | x | -25% | x
OC(CSc1c(Cl)cccc1Cl)CN1CCN(c2ccc(F)cc2)CC1 (stereo not drawn) | -15% | -39 | -8% | 23% | -12% | -89*
Nc1ccc(C(=O)OCc2nc3ccccc3s2)cc1 | 10% | -5 | -1% | -14% | -10% | -51*
COc1cccc(-c2c(C(=O)N/N=C(\C)c3ccc(Cl)s3)nnn2-c2nonc2N)c1 | x | -5 | -4% | 18% | i | u
Cc1ccccc1N1C(=O)c2sc3nc4c(c(=O)n3c2C1=O)CCC4 | 1% | -3 | 4% | -3%[7.66 µM] | -22%[57.5 µM] | -57*
SMILES | CBFb RUNX1 block | DRD3 agonist | MBNL1 CUG block | Integrin act MD | PTHR1 ag | DRD3 antagonist
CC(=O)N1CCN(c2cc(N3CCCC3)c(F)cc2[N+](=O)[O-])CC1 | -6% | -20 | u | 13% | u | -8
COc1ccc(C(CNC(=O)CCOc2ccccc2)N(C)C)cc1 (stereo not drawn) | 0% | -52 | -3% | -2% | -30% | -76*
CN(CCOc1ccc(Cl)cc1)CC(O)c1ccccc1 (stereo not drawn) | x | -9 | -6% | -3% | i | -52*
N#Cc1ccc(CSc2nc3c(c(=O)[nH]2)CCCC3)cc1 | x | 10 | x | x | -51% | x
O=C(CN1C(=O)CSc2ccc(S(=O)(=O)N3CCCC3)cc21)NCc1ccc(F)cc1Cl | x | 4 | x | x | i | x
CCNC(=O)CC1C(=O)N(CC)C(=S)N1NC(=O)c1ccccc1 (stereo not drawn) | 6% | 4 | -15% | -1% | -2% | 8
CCCC(=O)NC(c1ccc(C)cc1)c1ccc2cccnc2c1O (stereo not drawn) | x | 31* | 17% | -38% | i | -26
Oc1ccc(F)c2cccnc12 | 2% | -8 | -5% | 4% | 17% | -15
CCCn1c(C)cc(-c2csc(N)n2)c1C | -23% | -1 | -23% | -21% | i | 5
Cc1ccccc1-c1nnc(CN2CCN(c3ccccn3)CC2)o1 | x | 50* | x | x | -6% | x
Cc1nc2ccc(NC(=O)c3cc([N+](=O)[O-])cc([N+](=O)[O-])c3Cl)cc2s1 | -7% | 11 | u | -37% | -11% | -68*
Cc1cc(-c2c(C)[nH]n(-c3ccc(Cl)cc3)c2=O)n[nH]1 | u | -11 | 6% | -1% | -42%[57.5 µM] | -60*
COc1ccccc1NC(=O)Cn1c(CCC(=O)O)ccc1-c1ccccc1 | -3% | -1 | 3% | 25% | i | -20
CC(C)CC1NC(=O)c2cc3ccccc3cc2-n2c1nc1ccc(F)cc1c2=O (stereo not drawn) | x | -7 | x | 19% | -83% | -58*
COc1ccccc1OCC(=O)N/N=C1/C=C(C)CC1 | -2% | 8 | -5% | 10µM* | i | -9
OCCC1CN(Cc2cnn(-c3ccccc3Cl)c2)CCN1Cc1ccsc1 (stereo not drawn) | 3% | -17 | -4% | -17% | -7% | -68*
COc1cc(Br)cc(CN2CCN(C/C=C/c3ccccc3)CC2)c1O | -7% | -28 | -5% | -1%[7.66 µM] | -14%[57.5 µM] | u
CCN(CC(=O)Nc1ccc(NC(C)=O)cc1)C(=O)c1cccc(S(=O)(=O)N2c3ccccc3CC2C)c1 (stereo not drawn) | x | -6 | x | 45% | i | 2
